In PubChem BioAssay (NCATS):
Inconclusive results are not listed. Unless noted, calls come from the whole dose curve; as a rule, active = well fitted curve in either direction with a large enough effect (not every such curve was filed as active); inconclusive = small, poorly fitted or top-dose-only effect, or another doubt; inactive = flat fitted curve, though single readings scatter.

Assays:
[1] = AP1 Signaling Pathway (AID 357); conditions: ME-180 AP-1-bla reporter, EGF-induced, beta-lactamase ratio, 5 h; at 17.2 µM (top of the series) unless noted;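 note: ME-180 reporter cells stimulated with EGF at its EC50 level; % is set by controls: 0 for no effect and ±100 for the full control effect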
Summary of the method: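 Cells are seeded overnight, exposed to compound titrations and an EC50 level of EGF for 5 hours at 37 °C, then loaded with CCF4 dye for 2.5 hours. Beta-lactamase activity under the AP-1 element is read as a blue/green ratio.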

[2] = NFAT Signaling Pathway (AID 444); conditions: Jurkat NFAT-bla M1, carbachol, beta-lactamase ratio, 5 h; at 17.2 µM (top of the series) unless noted;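 note: carbachol stimulus at about its EC50 of 1 µM final; % is set by controls: 0 for no effect and ±100 for the full control effect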
Summary of the method: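 Jurkat cells with NFAT-driven β-lactamase reporter and co-expressed M1 receptor, stimulated with carbachol (final 1 uM, ~EC50), compound titration, 5 h at 37 °C. CCF4 loaded 1 h at RT; 460/530 nm ratio gave %activity and AC50.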

[3] = Stat Signaling Pathway (AID 446); conditions: ME-180 (cervical carcinoma) SIE beta-lactamase reporter, IL-6 stimulated, 5 h; at 17.2 µM (top of the series) unless noted;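 note: ME-180 cervical cancer cells given 40 pM IL-6 alongside compound; SIE-controlled beta-lactamase reporter measured as 460/530 nm FRET emission ratio; % is set by controls: 0 for no effect and ±100 for the full control effect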
Summary of the method: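 FRET read-out (405 nm excitation, 460/530 nm emission) of a beta-lactamase reporter under a STAT-inducible element in ME-180 cervical carcinoma cells. Cells with compound receive 40 pM IL-6 for 5 h. Values are normalised to AC90 stimulation and AC90 JAK-inhibitor controls.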

[4] = molecular target: Glucocorticoid receptor (Homo sapiens) (UniProt P04150); assay: GR-GFP Redistribution (AID 450;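 active = compounds whose dose series gives a full or clear partial fitted curve of increased nuclear translocation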; note: potency is the fitted concentration of half-maximal effect)
Sequence of Glucocorticoid receptor (Homo sapiens) (P04150 whole entry, looked up): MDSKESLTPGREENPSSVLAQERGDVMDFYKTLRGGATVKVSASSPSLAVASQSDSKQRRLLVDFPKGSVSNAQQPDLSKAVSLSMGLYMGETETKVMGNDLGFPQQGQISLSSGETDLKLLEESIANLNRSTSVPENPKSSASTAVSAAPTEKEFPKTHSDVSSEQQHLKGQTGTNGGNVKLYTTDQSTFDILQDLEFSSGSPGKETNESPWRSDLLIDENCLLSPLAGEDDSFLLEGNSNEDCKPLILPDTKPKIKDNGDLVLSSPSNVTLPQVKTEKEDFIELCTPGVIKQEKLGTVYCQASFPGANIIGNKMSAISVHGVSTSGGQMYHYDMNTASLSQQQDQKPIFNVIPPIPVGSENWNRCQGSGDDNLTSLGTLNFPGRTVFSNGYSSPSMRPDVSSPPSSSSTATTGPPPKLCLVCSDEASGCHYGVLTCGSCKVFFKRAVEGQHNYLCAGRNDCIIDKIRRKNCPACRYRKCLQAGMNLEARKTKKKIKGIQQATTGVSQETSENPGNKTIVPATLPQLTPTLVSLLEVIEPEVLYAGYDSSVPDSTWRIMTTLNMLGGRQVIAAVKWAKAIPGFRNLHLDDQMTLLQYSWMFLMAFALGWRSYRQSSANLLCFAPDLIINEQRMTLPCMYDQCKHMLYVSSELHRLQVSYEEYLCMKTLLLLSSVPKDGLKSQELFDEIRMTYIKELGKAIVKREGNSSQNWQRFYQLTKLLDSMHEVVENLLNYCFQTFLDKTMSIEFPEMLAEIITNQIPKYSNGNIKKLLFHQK

O=C(NCCN1CCOCC1)c1cc2n(n1)C(C(F)(F)F)CC(c1ccc(F)cc1)N2 (stereo not given)
inactive: activity change, negative = inhibition [1] 2.33% | activity change, negative = inhibition [2] 0.228% | activity, negative = inhibition [3] 8.95% | Potency [4] > 20.6 µM

OC1CN=C2Sc3ccccc3N2C1 (stereo not given)
inactive: activity change, negative = inhibition [1] 1.76% | activity change, negative = inhibition [2] -2.78% | activity, negative = inhibition [3] -3.59% | Potency [4] > 20.6 µM

Cn1c(=O)c2c(nc(Br)n2CCSc2nc3ccccc3o2)n(C)c1=O
inactive: activity change, negative = inhibition [1] 5.24% | activity change, negative = inhibition [2] 1.98% | activity, negative = inhibition [3] 10.5% | Potency [4] > 20.6 µM

CSc1nc(C)cc(OCCNS(=O)(=O)c2cc(C)ccc2C)n1
inactive: activity change, negative = inhibition [1] -11.3% | activity change, negative = inhibition [2] -2.9% | activity, negative = inhibition [3] 1.66% | Potency [4] > 20.6 µM

CC1CN(c2oc(-c3cccs3)nc2C#N)CC(C)O1 (stereo not given)
inactive: activity change, negative = inhibition [1] 3.54% | activity change, negative = inhibition [2] 5.83% | activity, negative = inhibition [3] 14.9% | Potency [4] > 20.6 µM

Cc1nnc2n(-c3ccccc3)c(=O)c3c4c(sc3n12)COC(C(C)C)C4 (stereo not given)
inactive: activity change, negative = inhibition [1] -3.43% | activity change, negative = inhibition [2] -28.2% | activity, negative = inhibition [3] 4.52% | Potency [4] > 20.6 µM

Cn1c(NCc2ccccc2)nc2c1c(=O)n(Cc1ccccc1)c(=O)n2C
inactive: activity change, negative = inhibition [1] -27.4% | activity change, negative = inhibition [2] -0.651% | activity, negative = inhibition [3] -21.1% | Potency [4] > 20.6 µM

c1coc(-c2nnc3sc(-c4cccs4)nn23)c1
inactive: activity change, negative = inhibition [1] -11.6% | activity change, negative = inhibition [2] -8.1% | activity, negative = inhibition [3] -3.51% | Potency [4] > 20.6 µM

CN=C1c2c(-c3ccccc3)c3cc(OC)ccc3n2CCN1C
inactive: activity change, negative = inhibition [1] 24.6% | activity change, negative = inhibition [2] -8.39% | activity, negative = inhibition [3] -1.77% | Potency [4] > 20.6 µM

Cn1c2c(c(=O)n(C)c1=O)C(NC(=O)c1cccs1)(C(F)(F)F)C(=O)N2 (stereo not given)
inactive: activity change, negative = inhibition [1] -2.19% | activity change, negative = inhibition [2] 12.3% | activity, negative = inhibition [3] 5.6% | Potency [4] > 20.6 µM

N/C(=N\c1nc2ccccc2o1)NC(=O)c1ccccc1NC(=O)c1ccccc1
inactive: activity change, negative = inhibition [1] 14.1% | activity change, negative = inhibition [2] -14.2% | activity, negative = inhibition [3] -27.8% | Potency [4] > 20.6 µM

NC(=O)/C(=N\O)c1ccccc1
inactive: activity change, negative = inhibition [1] -4.98% | activity change, negative = inhibition [2] 15.2% | activity, negative = inhibition [3] -0.233% | Potency [4] > 20.6 µM

CCOC(=O)Cc1[nH]nc2c1C(c1cc(OC)ccc1OC)C(C#N)=C(N)O2 (stereo not given)
inactive: activity change, negative = inhibition [1] -11.5% | activity change, negative = inhibition [2] -0.329% | activity, negative = inhibition [3] -9.93% | Potency [4] > 20.6 µM

Cc1nc2c(c(=O)n1CC1CCCO1)c1nc3ccccc3nc1n2CC(C)C (stereo not given)
inactive: activity change, negative = inhibition [1] 2.75% | activity change, negative = inhibition [2] 6.99% | activity, negative = inhibition [3] 8.26% | Potency [4] > 20.6 µM

OC(CCCN1CCC(O)(c2ccc(Cl)cc2)CC1)c1ccc(F)cc1 (stereo not given)
inactive: activity change, negative = inhibition [1] -2.74% | activity change, negative = inhibition [2] -27.5% | activity, negative = inhibition [3] 4.61% | Potency [4] > 20.6 µM

COc1ccccc1N1CCN(C2CCN(C(=O)c3cc(OC)c(OC)c(OC)c3)CC2)CC1
inactive: activity change, negative = inhibition [1] 12.5% | activity change, negative = inhibition [2] 4.07% | activity, negative = inhibition [3] 10.4% | Potency [4] > 20.6 µM

O=C(Nc1ccccn1)c1ccc(=O)[nH]n1
inactive: activity change, negative = inhibition [1] -7.67% | activity change, negative = inhibition [2] 0.366% | activity, negative = inhibition [3] 1.32% | Potency [4] > 20.6 µM

Cn1c(=O)c2c(nc(NCc3ccco3)n2CCc2ccccc2)n(C)c1=O
inactive: activity change, negative = inhibition [1] -0.525% | activity change, negative = inhibition [2] -24% | activity, negative = inhibition [3] -5.04% | Potency [4] > 20.6 µM

CCNc1nc(NC(C)C)nc(N(C#N)C(C)C(=O)N(C)C)n1 (stereo not given)
inactive: activity change, negative = inhibition [1] -3.35% | activity change, negative = inhibition [2] 0.731% | activity, negative = inhibition [3] 0.0609% | Potency [4] > 20.6 µM

COc1cc(Cn2ccnc2)c(OC)cc1Cn1ccnc1
inactive: activity change, negative = inhibition [1] 5.72% | activity change, negative = inhibition [2] -19.5% | activity, negative = inhibition [3] 4.23% | Potency [4] > 20.6 µM

COC(=O)c1[nH]c2cc(OC)ccc2c1NC(=O)CN1CCC(C(N)=O)CC1
inactive: activity change, negative = inhibition [1] -3.69% | activity change, negative = inhibition [2] -2.98% | activity, negative = inhibition [3] 0.718% | Potency [4] > 20.6 µM

CCN(CC)CCCN1C(=O)C(=O)/C(=C(/O)c2ccc3c(c2)CC(C)O3)C1c1cccnc1 (stereo not given)
inactive: activity change, negative = inhibition [1] 4.22% | activity change, negative = inhibition [2] 11.9% | activity, negative = inhibition [3] 9.37% | Potency [4] > 20.6 µM

CC(C)(C)C1=Nn2c(nnc2C2CCCCC2)SC1
inactive: activity change, negative = inhibition [1] -2.23% | activity change, negative = inhibition [2] -6.37% | activity, negative = inhibition [3] 22.7% | Potency [4] > 20.6 µM

COc1cc(C2C(C(C)=O)=C(O)C(=O)N2c2ccc(Br)cn2)ccc1O (stereo not given)
inactive: activity change, negative = inhibition [1] 2.47% | activity change, negative = inhibition [2] -15.5% | activity, negative = inhibition [3] -8.75% | Potency [4] > 20.6 µM

O=P(O)(c1ccccc1)c1ccccc1O
inactive: activity change, negative = inhibition [1] 6.62% | activity change, negative = inhibition [2] 7.27% | activity, negative = inhibition [3] 8.28% | Potency [4] > 20.6 µM
